Common to all, as to assay: DAPPL (digital affinity profiling via proximity ligation, sequencing); 10 mM Tris-HCl pH 7.5, 50 mM NaCl, 1 mM DTT, 4% glycerol, room temperature, 30 min; GST-TFs on glutathione beads, 16-mer random dsDNA library, 0.1% formaldehyde crosslink after washing; high values mean tight binding
Holding throughout (conditions): protein: recombinant; tags: N-terminal GST; dsDNA, one strand shown

One assay has as its target T1, ERF (Homo sapiens, UniProt P50548 1-548).
T1 sequence: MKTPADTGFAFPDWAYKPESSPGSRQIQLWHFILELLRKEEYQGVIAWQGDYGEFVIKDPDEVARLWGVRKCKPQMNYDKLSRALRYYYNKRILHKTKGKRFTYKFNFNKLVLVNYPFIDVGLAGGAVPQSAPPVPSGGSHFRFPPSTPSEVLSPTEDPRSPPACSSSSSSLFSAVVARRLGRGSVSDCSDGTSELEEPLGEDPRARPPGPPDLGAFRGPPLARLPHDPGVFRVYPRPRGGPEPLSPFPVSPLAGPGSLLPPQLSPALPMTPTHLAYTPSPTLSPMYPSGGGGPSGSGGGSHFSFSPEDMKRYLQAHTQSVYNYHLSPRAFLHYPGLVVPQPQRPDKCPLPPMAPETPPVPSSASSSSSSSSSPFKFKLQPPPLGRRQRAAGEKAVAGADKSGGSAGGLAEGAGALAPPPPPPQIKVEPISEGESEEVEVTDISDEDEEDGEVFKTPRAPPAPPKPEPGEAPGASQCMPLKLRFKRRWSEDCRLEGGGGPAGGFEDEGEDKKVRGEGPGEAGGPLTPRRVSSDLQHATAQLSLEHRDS
The gist of the method: (§1)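 Human transcription factors carrying a GST fusion were produced in yeast, bound to glutathione beads, tagged with DNA barcodes and pooled together with a tag-only sample. Each pool was held with 200 nmole of a random double-stranded 16-mer DNA library in Tris/NaCl/DTT/glycerol buffer for 30 min at room temperature, then washed, crosslinked in 0.1% formaldehyde, proximity-ligated with BsaI/T4 ligase (1 h, 37 °C), PCR-amplified and sequenced on an Illumina NextSeq500. Binding signal is the read frequency of each hexamer for a given factor divided by its frequency in the tag-only sample.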

A further assay concerns the target T2, ETV3L (Homo sapiens, UniProt Q6ZN32 1-361).
T2 sequence: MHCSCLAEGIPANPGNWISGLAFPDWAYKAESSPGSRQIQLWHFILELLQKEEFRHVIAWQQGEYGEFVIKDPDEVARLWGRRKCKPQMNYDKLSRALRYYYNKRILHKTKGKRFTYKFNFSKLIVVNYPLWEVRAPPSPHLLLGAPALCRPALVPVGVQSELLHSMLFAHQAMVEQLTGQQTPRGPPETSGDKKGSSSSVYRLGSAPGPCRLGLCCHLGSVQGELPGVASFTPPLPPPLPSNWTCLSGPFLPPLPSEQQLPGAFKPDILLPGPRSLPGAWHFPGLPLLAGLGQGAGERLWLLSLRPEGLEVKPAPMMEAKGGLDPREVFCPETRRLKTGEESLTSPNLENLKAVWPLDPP
The gist of the method:
as §1

The target of a further assay is T3, ETS2 (Homo sapiens, UniProt P15036 1-469).
T3 sequence: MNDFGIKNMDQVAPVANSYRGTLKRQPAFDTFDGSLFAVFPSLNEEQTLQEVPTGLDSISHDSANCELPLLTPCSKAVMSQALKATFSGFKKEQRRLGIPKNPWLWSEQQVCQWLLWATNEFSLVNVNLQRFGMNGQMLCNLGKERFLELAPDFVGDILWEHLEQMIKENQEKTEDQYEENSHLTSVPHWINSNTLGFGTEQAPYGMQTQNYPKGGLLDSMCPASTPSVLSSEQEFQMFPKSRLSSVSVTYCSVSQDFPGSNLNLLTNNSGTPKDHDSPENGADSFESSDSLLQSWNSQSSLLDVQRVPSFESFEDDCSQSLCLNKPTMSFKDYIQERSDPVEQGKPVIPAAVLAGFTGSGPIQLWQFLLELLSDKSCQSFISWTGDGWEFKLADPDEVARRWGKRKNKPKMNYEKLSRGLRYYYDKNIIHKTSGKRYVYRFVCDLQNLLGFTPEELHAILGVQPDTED
Put shortly: as §1

Another assay addresses T4, SPDEF (Homo sapiens, UniProt O95238 1-335).
T4 sequence: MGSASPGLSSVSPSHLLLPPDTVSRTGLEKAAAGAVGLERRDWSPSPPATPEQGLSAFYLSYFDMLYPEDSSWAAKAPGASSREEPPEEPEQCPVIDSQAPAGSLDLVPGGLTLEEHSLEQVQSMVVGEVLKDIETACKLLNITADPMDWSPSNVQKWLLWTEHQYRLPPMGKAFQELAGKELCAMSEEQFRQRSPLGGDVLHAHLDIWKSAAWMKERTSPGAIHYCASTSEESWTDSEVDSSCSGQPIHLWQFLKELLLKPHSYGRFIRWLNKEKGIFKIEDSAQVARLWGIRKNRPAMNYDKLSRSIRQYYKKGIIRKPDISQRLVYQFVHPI
Put shortly:
as §1

The target in the next assay is T5, ETV7 (Homo sapiens, UniProt Q9Y603 1-341).
T5 sequence: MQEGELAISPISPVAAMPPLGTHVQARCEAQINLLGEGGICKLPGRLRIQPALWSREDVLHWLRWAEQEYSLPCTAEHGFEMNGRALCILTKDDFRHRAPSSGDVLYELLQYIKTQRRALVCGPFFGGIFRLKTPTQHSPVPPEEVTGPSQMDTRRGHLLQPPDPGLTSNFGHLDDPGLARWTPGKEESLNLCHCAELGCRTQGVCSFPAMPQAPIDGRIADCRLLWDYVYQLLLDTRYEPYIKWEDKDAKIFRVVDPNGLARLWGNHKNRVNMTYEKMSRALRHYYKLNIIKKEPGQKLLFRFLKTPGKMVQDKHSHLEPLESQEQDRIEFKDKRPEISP
Put shortly:
as §1

In the next assay the target is T6, ELF5 (Homo sapiens, UniProt Q9UKW6-2 1-255).
T6 sequence: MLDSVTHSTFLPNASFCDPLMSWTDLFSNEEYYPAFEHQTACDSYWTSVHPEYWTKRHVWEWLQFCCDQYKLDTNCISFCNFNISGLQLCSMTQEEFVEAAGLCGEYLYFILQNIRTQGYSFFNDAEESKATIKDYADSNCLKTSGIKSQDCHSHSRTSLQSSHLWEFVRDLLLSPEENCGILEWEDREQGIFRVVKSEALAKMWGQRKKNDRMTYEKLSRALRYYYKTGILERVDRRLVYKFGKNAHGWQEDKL
The gist of the method:
as §1

The target in the next assay is T7, ETV3 (Homo sapiens, UniProt P41162-2 1-143).
T7 sequence: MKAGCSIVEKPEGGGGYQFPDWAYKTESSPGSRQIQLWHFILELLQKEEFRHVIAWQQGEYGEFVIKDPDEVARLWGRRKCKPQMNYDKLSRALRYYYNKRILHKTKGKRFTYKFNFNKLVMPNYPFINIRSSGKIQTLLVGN
Put shortly:
as §1

The target in the next assay is ETV6 (Homo sapiens, UniProt P41212 1-452). Put shortly: as §1
Sequence of ETV6 (P41212 whole entry): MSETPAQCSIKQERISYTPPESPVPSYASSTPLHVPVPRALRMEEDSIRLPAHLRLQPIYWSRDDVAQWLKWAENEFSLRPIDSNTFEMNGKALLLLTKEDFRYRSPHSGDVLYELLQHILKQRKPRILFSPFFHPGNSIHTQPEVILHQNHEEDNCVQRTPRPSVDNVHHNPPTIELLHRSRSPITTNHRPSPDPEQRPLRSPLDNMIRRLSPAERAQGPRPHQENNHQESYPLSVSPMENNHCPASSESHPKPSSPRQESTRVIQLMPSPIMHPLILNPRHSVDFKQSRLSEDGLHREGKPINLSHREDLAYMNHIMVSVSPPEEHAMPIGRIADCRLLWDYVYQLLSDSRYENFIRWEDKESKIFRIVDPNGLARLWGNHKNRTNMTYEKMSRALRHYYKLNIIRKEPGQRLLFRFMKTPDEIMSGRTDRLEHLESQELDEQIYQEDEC

Consider AAGAAT, for which the binding signal is 1.2 fold enrichment (6-mer frequency, TF over GST control) with ERF; 1.15 fold enrichment (6-mer frequency, TF over GST control) with ETV3L; 1.11 fold enrichment (6-mer frequency, TF over GST control) with ETS2; 1.07 fold enrichment (6-mer frequency, TF over GST control) in the assay with SPDEF; 1.1 fold enrichment (6-mer frequency, TF over GST control) with ETV7; 1.15 fold enrichment (6-mer frequency, TF over GST control) with ELF5. Besides, the binding signal in the assay with ETV3 was 1.14 fold enrichment (6-mer frequency, TF over GST control); with ETV6, 1.08 fold enrichment (6-mer frequency, TF over GST control).
Take CCTCAC: the binding signal with ERF was 1.09 fold enrichment (6-mer frequency, TF over GST control); with ETV3L it was 1.19 fold enrichment (6-mer frequency, TF over GST control); with ETS2, 1.19 fold enrichment (6-mer frequency, TF over GST control); in the assay with SPDEF it was 1.24 fold enrichment (6-mer frequency, TF over GST control); with ETV7, 1.15 fold enrichment (6-mer frequency, TF over GST control); with ELF5, 1.22 fold enrichment (6-mer frequency, TF over GST control). In addition, the binding signal in the assay with ETV3 is 1.12 fold enrichment (6-mer frequency, TF over GST control); with ETV6, 1.07 fold enrichment (6-mer frequency, TF over GST control).
As for TGCTAC, the binding signal in the assay with ERF was 1.39 fold enrichment (6-mer frequency, TF over GST control); with ETV3L, 1.3 fold enrichment (6-mer frequency, TF over GST control); with ETS2, 1.23 fold enrichment (6-mer frequency, TF over GST control); with SPDEF, 1.26 fold enrichment (6-mer frequency, TF over GST control); in the assay with ETV7, 1.23 fold enrichment (6-mer frequency, TF over GST control); with ELF5, 1.17 fold enrichment (6-mer frequency, TF over GST control). Besides, the binding signal with ETV3 is 1.23 fold enrichment (6-mer frequency, TF over GST control); in the assay with ETV6, 1.16 fold enrichment (6-mer frequency, TF over GST control).
As to ACCCCC, the binding signal is 1.08 fold enrichment (6-mer frequency, TF over GST control) with ERF; 1.16 fold enrichment (6-mer frequency, TF over GST control) with ETV3L; 1.15 fold enrichment (6-mer frequency, TF over GST control) with ETS2; 1.1 fold enrichment (6-mer frequency, TF over GST control) in the assay with SPDEF; 1.08 fold enrichment (6-mer frequency, TF over GST control) with ETV7; 1.12 fold enrichment (6-mer frequency, TF over GST control) with ELF5. Besides, the binding signal was 1.21 fold enrichment (6-mer frequency, TF over GST control) with ETV3 and 1.06 fold enrichment (6-mer frequency, TF over GST control) with ETV6.
In the case of CCGGTC, the binding signal was 1.1 fold enrichment (6-mer frequency, TF over GST control) with ERF; 1.13 fold enrichment (6-mer frequency, TF over GST control) with ETV3L; 1.2 fold enrichment (6-mer frequency, TF over GST control) with ETS2; 1.38 fold enrichment (6-mer frequency, TF over GST control) with SPDEF; 1.22 fold enrichment (6-mer frequency, TF over GST control) with ETV7; 1.13 fold enrichment (6-mer frequency, TF over GST control) with ELF5. The binding signal in the assay with ETV3 is 1.2 fold enrichment (6-mer frequency, TF over GST control); in the assay with ETV6, 1.15 fold enrichment (6-mer frequency, TF over GST control).
Take CATGCT: the binding signal in the assay with ERF was 1.2 fold enrichment (6-mer frequency, TF over GST control); with ETV3L it was 1.35 fold enrichment (6-mer frequency, TF over GST control); in the assay with ETS2, 1.25 fold enrichment (6-mer frequency, TF over GST control); in the assay with SPDEF, 1.2 fold enrichment (6-mer frequency, TF over GST control); with ETV7, 1.2 fold enrichment (6-mer frequency, TF over GST control); in the assay with ELF5 it was 1.19 fold enrichment (6-mer frequency, TF over GST control). For the same sequence, the binding signal in the assay with ETV3 is 1.19 fold enrichment (6-mer frequency, TF over GST control); with ETV6 it was 1.28 fold enrichment (6-mer frequency, TF over GST control).
Take ACATTC: the binding signal is 1.42 fold enrichment (6-mer frequency, TF over GST control) with ERF; 1.3 fold enrichment (6-mer frequency, TF over GST control) with ETV3L; 1.3 fold enrichment (6-mer frequency, TF over GST control) with ETS2; 1.27 fold enrichment (6-mer frequency, TF over GST control) with SPDEF; 1.31 fold enrichment (6-mer frequency, TF over GST control) with ETV7; 1.36 fold enrichment (6-mer frequency, TF over GST control) with ELF5. For the same sequence, the binding signal in the assay with ETV3 was 1.31 fold enrichment (6-mer frequency, TF over GST control); in the assay with ETV6 it was 1.4 fold enrichment (6-mer frequency, TF over GST control).
For the sequence TGCCTA, the binding signal was 1.09 fold enrichment (6-mer frequency, TF over GST control) in the assay with ERF; 1.16 fold enrichment (6-mer frequency, TF over GST control) with ETV3L; 1.16 fold enrichment (6-mer frequency, TF over GST control) with ETS2; 1.03 fold enrichment (6-mer frequency, TF over GST control) with SPDEF; 1.01 fold enrichment (6-mer frequency, TF over GST control) with ETV7; 1 fold enrichment (6-mer frequency, TF over GST control) in the assay with ELF5. The binding signal in the assay with ETV3 is 1.07 fold enrichment (6-mer frequency, TF over GST control); in the assay with ETV6, 1.07 fold enrichment (6-mer frequency, TF over GST control).

Values taken from PMC7862700, “An all-to-all approach to the identification of sequence-specific readers for epigenetic DNA modifications on cytosine”.
